# From PubChem BioAssay AID1276 (Columbia University Molecular Screening Center, 2008)
# Screen size: about 190,000 compounds; about 2,000 (1.1%) were called active.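 The calls were made as follows: active = activation above a set limit, based on mean plus 3 SD of controls (cut at about 140% in these data); inconclusive = one replicate above the limit, the other below; inactive = the rest.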 Many of the other results were omitted from the sample, so actives are more common in it than they were.
# Assay: APP 5'UTR reporter signal increase – luciferase, SH-SY5Y cells, primary screen (AID 1276)
# Conditions: SH-SY5Y APP 5'UTR luciferase reporter, luminescence; at 2 µM; hits give high values; zero percent = DMSO vehicle wells
row,Structure (SMILES),activation
1,CC1=NNC(=O)C1CCC(=O)N/N=C\c1cccc(Cl)c1 (configuration not stated),0.72% (inactive)
2,O=C(c1cc(-c2ccccc2O)on1)N1CCCC1,102% (inactive)
3,CCCOc1ccc(C(=O)NCCc2ccccc2)cc1,156% (active)
4,COCc1nnc(NC(=O)c2ccc3c(c2)OCO3)s1,61.2% (inactive)
5,CCN(C(=O)Cc1nc(N)n[nH]1)C1(C(=O)Nc2ccccc2)CCCCC1,-3.52% (inactive)
6,CCCCc1nnc(NC(=O)CSc2nc(N)cc(=O)[nH]2)s1,-0.9% (inactive)
7,O=C(CSC(=S)N1CCOCC1)c1ccccc1,139% (active)
8,Cc1ccc(-n2cc3ccc([N+](=O)[O-])cc3n2)cc1,179% (active)
9,COc1ccc(-n2nnnc2-c2nc3ccccc3s2)cc1,237% (active)
10,NC(=O)COC(=O)/C=C/c1ccc2ccccc2n1,2.32% (inactive)
11,CC(O)C(NS(=O)(=O)c1ccc(Cl)cc1)C(=O)OCc1cc([N+](=O)[O-])cc2c1OCOC2 (configuration not stated),22.7% (inactive)
12,CC(=O)NC(CC(=O)O)c1ccc(F)cc1 (configuration not stated),5.81% (inactive)
13,CCOc1ccc(CN2CCN(Cc3ccon3)CC2CCO)cc1 (configuration not stated),7.1% (inactive)
14,Cc1cc(=O)oc(C)c1C(=O)N1CCCCC1,-5.29% (inactive)
15,COc1cc(SC)ccc1C(=O)Nc1cc(C)ccn1,220% (active)
16,CCc1cccc(CC)c1NC(=O)COc1ccccc1C(=O)c1cc(C#N)c(=O)n(C2CCCCC2)c1,12.3% (inactive)
17,COc1ccc(-n2c(C)cc(C(=O)CSc3nnc(-c4cccs4)o3)c2C)cc1,-0.59% (inactive)
18,O=C(O)c1cccc(N2C(=O)Nc3ccccc3N2O)c1,27.8% (inactive)
19,Cc1nc2ccccc2cc1C(=O)N/N=C/c1ccc([N+](=O)[O-])cc1,-13.5% (inactive)
20,O=C(Nc1ccc2nccnc2c1)c1ccco1,39.6% (inactive)
21,C/C(=N\Nc1ncc(Cl)cc1Cl)c1ccc(S(=O)(=O)NCc2ccco2)cc1,100% (inactive)
22,COc1ccc(C(=O)Nc2ccc3c(c2)OCO3)cc1OC,35.6% (inactive)
23,Cc1cc([N+](=O)[O-])ccc1NC1CCCC1,-0.84% (inactive)
24,Cc1cccc(N(CC(=O)Nc2ccc(-c3nc4ccc(C)cc4s3)cc2)S(C)(=O)=O)c1,104% (inactive)
25,CCn1c(SCC(=O)Nc2ccc(C)cc2)nc2nc3c(cc2c1=O)CCCC3,17.6% (inactive)
26,COC(c1ccccc1)c1nnc(CCC(=O)N2CCN(CCOc3ccccc3)CC2)o1 (configuration not stated),-7.19% (inactive)
27,CCCCCC(=O)Nc1ccc2oc(-c3ccncc3)nc2c1,7.49% (inactive)
